Results as given in PubChem BioAssay AID2315 (National Center for Advancing Translational Sciences (NCATS), 2010).
The campaign covered roughly 290,000 compounds. About 27,000 (9.3%) were called active. This is one part of a sample in which actives are shown more often than they occur. Cut-off read from the data, not from the text of the source: active = inhibition mostly above about 28% (no sharp cut-off); inactive = mostly below about 43%.

Experiment: A qHTS for Small Molecule Inhibitors of Shiga Toxin; note: 0% is about no effect
Details: Vero cells, Shiga toxin protein synthesis inhibition reporter; at 38.7 µM, active compounds read high

SMILES	inhibition
O=C(N/N=C\c1cc(Br)c(Br)o1)C1COc2ccccc2O1 (configuration not stated)	10.7% (inactive)
COc1cccc(NC(=S)NC(=O)c2c(Cl)c(C)nn2C)c1	14.4% (active)
Cc1ccc2nc(-c3ccc(NC(=O)c4cccnc4)cc3)oc2c1	142% (active)
Cn1c(SCC(=O)N2CCCCC2)nc2c(c1=O)SCC2	-17.3% (inactive)
O=C(CCSc1ccccc1)N1CCN(c2ccccc2F)CC1	95.5% (active)
O=C1CCN(CCCc2ccccc2)CCN1CCO	-7.2% (inactive)
O=C(Nc1ccc(OCC(=O)N2CCOCC2)cc1)c1cc(F)c(F)cc1Cl	24.7% (inactive)
COc1ccc(C(CNC(=O)c2cc3c(s2)CCCC3)N2CCOCC2)cc1 (configuration not stated)	-16.3% (inactive)
O=S1(=O)N=C(N(CCO)/N=C/c2ccccc2F)c2ccccc21	-5.12% (inactive)
CCCNC(=O)c1c(N)n(-c2ccc(S(N)(=O)=O)cc2)c2nc3ccccc3nc12	-14.1% (inactive)
COc1cc(/C=N/N2CCN(c3ccccc3)CC2)ccc1OC(C)=O	23.8% (inactive)
COc1cc(OC)c2c(C)cc(=O)oc2c1C(CCN1CCCCC1)c1ccc(N(C)C)cc1 (configuration not stated)	-4.37% (inactive)
CCOC(=O)C1=C(c2ccccc2)NC(=O)NC1c1cc(OC)c(OC)cc1OC (configuration not stated)	-5.08% (inactive)
N#CCSc1nc(-c2ccccc2)nc2ccc(F)cc12	4.25% (inactive)
O=C(COC(=O)c1c2c(nc3ccccc13)CCCC2)c1ccc(Br)s1	91.1% (active)
O=C(N/N=C\c1cccc(Br)c1)c1ccccc1-n1cccc1	14.5% (inactive)
Cc1occc1C(=O)Nc1cccc(Cn2cccn2)c1	39.7% (inactive)
CC(=O)Nc1ccc(S(=O)(=O)N2CCN(C3CCCCCCC3)CC2)cc1	-14.3% (inactive)
CC(=O)Nc1ccc(S(=O)(=O)Nc2nccc(/C=C/c3ccccc3F)n2)cc1	21.8% (inactive)
CN1C2CCC1CC(NC(=O)c1ccc([N+](=O)[O-])cc1)C2 (configuration not stated)	-5.48% (inactive)
Cc1csc(NC(=O)CSc2nnc(-c3cccnc3)o2)n1	-20.1% (inactive)
O=C(Nc1ccc(O)cc1)c1ccc(NC(=O)c2ccco2)cc1	32.1% (active)
CCNC(=O)c1cnn(-c2ccccc2)c1-c1ccccc1	-0.867% (inactive)
CC(=O)Nc1ccc(NC(=O)COc2ccc(-c3ccccc3)cc2)cc1	10.7% (inactive)
CCOC(=O)C1CCCN(C(=O)c2cncc(Br)c2)C1 (configuration not stated)	-10.3% (inactive)
CN(C)S(=O)(=O)c1ccc(N/C=C(\[N+](=O)[O-])S(=O)(=O)c2ccccc2)cc1	-2.26% (inactive)
COc1ccc(OC)c(-c2csc(-c3cccs3)n2)c1	45.3% (active)
